Measurements published in PubChem BioAssay (EPA / NIEHS).
Values joined by “and” are separate entries in the source; they are usually repeats but may differ in a detail not shown here. Identical values can stand only once. Where a structure was tested more than once in an assay, its records may differ in their call. Active and inactive are the calls of the source. Rule for the calls: active = hit-call score of the fitted dose curve at least 0.9, where 1 is the maximum; inactive = score below 0.9.

Key:
[1] = read-out: Interleukin-1 alpha (IL1a), IL1A (gene 3552); assay: BSK_KF3CT_IL1a: BioMAP Diversity Plus: KF3CT Assay for Interleukin-1 alpha (IL1a) Biomarker Activity (AID 2283070); conditions: primary human keratinocytes with fibroblasts; actives raise or lower the signal
Summary of the method: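 Readout is IL-1a level by ELISA, compared bidirectionally with DMSO as baseline. Cells: human keratinocytes co-cultured with foreskin fibroblasts, harvested 24 h post-dose.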

[2] = read-out: C-C motif chemokine 2 (Homo sapiens) (UniProt P13500); assay: BSK_KF3CT_MCP1: BioMAP Diversity Plus: KF3CT Assay for Monocyte Chemoattractant Protein 1 (MCP1/CCL2) Biomarker Activity (AID 2283073); conditions: primary human keratinocytes with fibroblasts; actives raise or lower the signal
Summary of the method: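 KF3CT skin co-culture (keratinocytes/foreskin fibroblasts), 24 h post-dose; MCP-1 by ELISA; gain/loss of signal fit bidirectionally vs DMSO baseline.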

[3] = read-out: Matrix Metallopeptidase 9 (MMP9), MMP9 (gene 4318); assay: BSK_KF3CT_MMP9: BioMAP Diversity Plus: KF3CT Assay for Matrix Metallopeptidase 9 (MMP9) Biomarker Activity (AID 2283074); conditions: primary human keratinocytes with fibroblasts; actives raise or lower the signal;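 for AC50: MMP9 protein level quantified by ELISA in the co-culture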
Summary of the method: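 Values come from bidirectional fitting relative to DMSO of MMP-9 levels, which were measured by ELISA. Measurements were taken 24 h after chemical dosing of a keratinocyte and foreskin fibroblast co-culture.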

[4] = read-out: urokinase plasminogen activator (uPA), PLAU (gene 5328); assay: BSK_KF3CT_uPA: BioMAP Diversity Plus: KF3CT Assay for urokinase plasminogen activator (uPA) Biomarker Activity (AID 2283075); conditions: primary human keratinocytes with fibroblasts; actives raise or lower the signal
Summary of the method: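 Values derive from bidirectional fitting against DMSO controls. Keratinocyte/foreskin fibroblast co-cultures received chemical; 24 h later uPA was detected by ELISA, with SRB total-protein staining in parallel wells for overt cytotoxicity.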

CD40, CD40 (gene 958) [5] = assay: BSK_LPS_CD40: BioMAP Diversity Plus: LPS Assay for CD40 Biomarker Activity (AID 2283076); conditions: primary human HUVEC with PBMC; actives raise or lower the signal
Summary of the method: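 ELISA readout of CD40 in HUVEC/PBMC co-culture (BSK_LPS system), 24 h post-dosing; bidirectional curve fit, DMSO baseline; parallel SRB total-protein staining for cytotoxicity.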

[6] = read-out: E-selectin (Homo sapiens) (UniProt P16581); assay: BSK_LPS_Eselectin: BioMAP Diversity Plus: LPS Assay for Eselectin Biomarker Activity (AID 2283077); conditions: primary human HUVEC with PBMC; actives raise or lower the signal
Summary of the method: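 ELISA readout of E-selectin, 24 h post-dose, HUVEC + PBMC co-culture (LPS system). Gain or loss of signal vs DMSO baseline, bidirectional fit.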

[7] = read-out: Interleukin-8 (IL8), CXCL8 (gene 3576); assay: BSK_LPS_IL8: BioMAP Diversity Plus: LPS Assay for Interleukin-8 (IL8) Biomarker Activity (AID 2283078); conditions: primary human HUVEC with PBMC; actives raise or lower the signal
Summary of the method: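 HUVEC + PBMC co-culture, LPS-activated; test chemicals dosed, IL-8 read by ELISA at 24 h. Bidirectional curve fit vs DMSO baseline (gain or loss of signal).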

[8] = BSK_LPS_SRB: Viability Assessment in the BioMAP Diversity Plus: LPS Assay (AID 2283079); conditions: primary human HUVEC with PBMC;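 note: total protein by sulforhodamine B absorbance as a cytotoxicity measure; measured one day after compound addition; fitted in both directions against DMSO so loss or gain of signal counts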
Summary of the method: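 HUVEC + PBMC co-culture, LPS-stimulated; compound 24 h. 10% TCA fix, 0.1% SRB stain, A560. Bidirectional fit vs DMSO.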

[9] = read-out: Interleukin-1 alpha (IL1a), IL1A (gene 3552); assay: BSK_LPS_IL1a: BioMAP Diversity Plus: LPS Assay for Interleukin-1 alpha (IL1a) Biomarker Activity (AID 2283080); conditions: primary human HUVEC with PBMC; actives raise or lower the signal
Summary of the method: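 HUVEC/PBMC co-culture, LPS system; 24 h after dosing; IL-1a by ELISA; gain or loss of signal fitted bidirectionally vs DMSO baseline.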

[10] = read-out: Monocyte Chemoattractant Protein-1 (MCP1), CCL2 (gene 6347); assay: BSK_LPS_MCP1: BioMAP Diversity Plus: LPS Assay for Monocyte Chemoattractant Protein-1 (MCP1) Biomarker Activity (AID 2283081); conditions: primary human HUVEC with PBMC; actives raise or lower the signal
Summary of the method: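 ELISA read-out of MCP-1 after 24 h chemical dosing of a human umbilical vein endothelial cell/peripheral blood mononuclear cell co-culture stimulated with LPS. Gain or loss of signal fitted relative to DMSO controls.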

[11] = BSK_LPS_PGE2: BioMAP Diversity Plus: LPS Assay for Prostaglandin E2 (PGE2) Biomarker Activity (AID 2283082); conditions: primary human HUVEC with PBMC; actives raise or lower the signal;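 for AC50: secreted prostaglandin E2 measured by ELISA in LPS-stimulated co-culture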
Summary of the method: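 PGE2 release measured by ELISA in an LPS-activated co-culture of human umbilical vein endothelial cells and peripheral blood mononuclear cells, read at 24 h post-dosing. DMSO served as baseline for bidirectional curve fitting.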

[12] = read-out: Macrophage colony-stimulating factor (MCSF), CSF1 (gene 1435); assay: BSK_LPS_MCSF: BioMAP Diversity Plus: LPS Assay for Macrophage colony-stimulating factor (MCSF) Biomarker Activity (AID 2283083); conditions: primary human HUVEC with PBMC; actives raise or lower the signal
Summary of the method: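 HUVEC + PBMC co-culture (human primary), 24 h post-dose; M-CSF by ELISA; gain/loss of signal fitted bidirectionally vs DMSO baseline.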

[13] = read-out: Tissue Factor, F3 (gene 2152); assay: BSK_LPS_TissueFactor: BioMAP Diversity Plus: LPS Assay for Tissue Factor Biomarker Activity (AID 2283084); conditions: primary human HUVEC with PBMC; actives raise or lower the signal
Summary of the method: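 HUVEC/PBMC co-culture, LPS-activated; CD142 ELISA read 24 h post-dose; bidirectional curve fit vs DMSO negative control.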

[14] = read-out: Tumor necrosis factor (Homo sapiens) (UniProt P01375); assay: BSK_LPS_TNFa: BioMAP Diversity Plus: LPS Assay for Tumour Necrosis Factor alpha (TNFa) Biomarker Activity (AID 2283085); conditions: primary human HUVEC with PBMC; actives raise or lower the signal;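 for AC50: TNFa protein level quantified by ELISA in the co-culture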
Summary of the method: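 TNFa was quantified by ELISA in LPS-activated co-cultures of human endothelial cells and PBMC, 24 h post-dosing. Both increases and decreases versus DMSO were fitted.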

[15] = read-out: Vascular cell adhesion molecule 1 (VCAM1), VCAM1 (gene 7412); assay: BSK_LPS_VCAM1: BioMAP Diversity Plus: LPS Assay for Vascular cell adhesion molecule 1 (VCAM1) Biomarker Activity (AID 2283086); conditions: primary human HUVEC with PBMC; actives raise or lower the signal
Summary of the method: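 VCAM-1 quantified by ELISA in an LPS-activated co-culture of human endothelial cells and peripheral blood mononuclear cells, read 24 h post-treatment. Fitted in both directions versus DMSO; parallel SRB staining flags overt cytotoxicity.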

CD38, CD38 (gene 952) = assay: BSK_SAg_CD38: BioMAP Diversity Plus: SAg Assay for CD38 Biomarker Activity (AID 2283087); conditions: primary human HUVEC with PBMC; actives raise or lower the signal
Summary of the method: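 CD38 quantified by ELISA (fluorescence) in a superantigen-activated endothelial cell–PBMC co-culture at 24 h post-dose. Activity fitted in both directions relative to DMSO; parallel SRB and Alamar Blue cytotoxicity read-outs.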

CD40, CD40 (gene 958) [16] = assay: BSK_SAg_CD40: BioMAP Diversity Plus: SAg Assay for CD40 Biomarker Activity (AID 2283088); conditions: primary human HUVEC with PBMC; actives raise or lower the signal
Summary of the method: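 HUVEC/PBMC co-culture, 24 h post-dose; CD40 by ELISA, fluorescence intensity; bidirectional fit vs DMSO negative control.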

CD69, CD69 (gene 969) = assay: BSK_SAg_CD69: BioMAP Diversity Plus: SAg Assay for CD69 Biomarker Activity (AID 2283089); conditions: primary human HUVEC with PBMC; actives raise or lower the signal;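 for AC50: cell surface CD69 protein quantified by ELISA with fluorescence detection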
Summary of the method: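 Primary human vascular co-culture (umbilical vein endothelium with peripheral blood mononuclear cells) exposed to test chemical for 24 h. CD69 levels quantified by fluorescence ELISA; DMSO served as negative control for bidirectional fitting.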

[17] = read-out: Transforming growth factor beta 1 (TGFb1), TGFB1 (gene 7040); assay: BSK_KF3CT_TGFb1: BioMAP Diversity Plus: KF3CT Assay for Transforming growth factor beta 1 (TGFb1) Biomarker Activity (AID 2283072); conditions: primary human keratinocytes with fibroblasts; actives raise or lower the signal
Summary of the method: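 ELISA quantifies TGF-b1 at 24 h post-dose in a primary human skin co-culture of keratinocytes and fibroblasts, with gain or loss judged against DMSO. Parallel SRB total-protein staining flags overt cytotoxicity.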

Measured: AC50

E-selectin (Homo sapiens), sequence (P16581 whole entry, looked up): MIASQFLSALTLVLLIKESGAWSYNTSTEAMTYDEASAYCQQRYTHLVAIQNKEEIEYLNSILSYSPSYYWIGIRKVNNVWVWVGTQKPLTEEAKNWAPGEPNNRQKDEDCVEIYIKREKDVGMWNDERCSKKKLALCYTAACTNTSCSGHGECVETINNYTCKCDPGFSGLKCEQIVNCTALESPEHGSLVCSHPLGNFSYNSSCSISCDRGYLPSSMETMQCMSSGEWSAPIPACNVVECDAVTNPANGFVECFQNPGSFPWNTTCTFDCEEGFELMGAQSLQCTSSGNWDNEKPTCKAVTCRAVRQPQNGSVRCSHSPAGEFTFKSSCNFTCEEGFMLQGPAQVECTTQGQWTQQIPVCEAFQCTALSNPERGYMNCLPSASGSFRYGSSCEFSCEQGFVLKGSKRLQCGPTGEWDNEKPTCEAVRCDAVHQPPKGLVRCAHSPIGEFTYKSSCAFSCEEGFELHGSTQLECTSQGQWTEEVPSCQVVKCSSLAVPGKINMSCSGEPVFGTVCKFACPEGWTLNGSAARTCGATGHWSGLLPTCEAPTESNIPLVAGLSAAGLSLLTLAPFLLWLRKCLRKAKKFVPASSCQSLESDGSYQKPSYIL
Tumor necrosis factor (Homo sapiens), sequence (P01375 whole entry, looked up): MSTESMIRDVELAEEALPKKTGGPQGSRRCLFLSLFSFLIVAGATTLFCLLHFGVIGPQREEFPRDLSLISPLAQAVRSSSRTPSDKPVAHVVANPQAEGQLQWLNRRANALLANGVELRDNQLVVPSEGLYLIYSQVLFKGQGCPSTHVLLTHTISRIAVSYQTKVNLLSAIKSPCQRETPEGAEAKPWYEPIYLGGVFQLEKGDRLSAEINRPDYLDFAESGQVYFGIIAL

FC(F)=C(F)C(F)(F)C(F)(F)C(F)(F)C(F)(F)C(F)(F)C(F)(F)F
not listed: [17]
inactive: all other assays above

Cc1ccc(S(=O)(=O)NC(=O)NN2CCCCCC2)cc1
not listed: [10]
inactive: all other assays above

OCCNCCO
not listed: [10]
inactive: all other assays above

C[Si](C)(C)C(F)(F)C(F)(F)C(F)(F)F
not listed: [17]
inactive: all other assays above

c1ccc2cc3ccccc3cc2c1
not listed: [10]
inactive: all other assays above

CCCCCCCCN(C)C
not listed: [9] | [10]
inactive: all other assays above

C=CCc1cc(S(=O)(=O)c2ccc(O)c(CC=C)c2)ccc1O
active: [1] 30 µM | [2] 24.4 µM | [3] 10.3 µM | [4] 30.4 µM | CD40, CD40 (gene 958) [5] 11.7 µM | [6] 29.2 µM | [7] 16.2 µM | [8] 14.7 µM | [9] 30.6 µM | [11] 32.3 µM | [12] 28.6 µM | [13] 32.7 µM | [14] 29.8 µM | [15] 30 µM | CD38, CD38 (gene 952) 14.5 µM | CD40, CD40 (gene 958) [16] 11.6 µM | CD69, CD69 (gene 969) 24.3 µM
inactive: [17]

O=S1(=O)CCCO1
not listed: [9]
inactive: all other assays above

CCCCN1C(=O)[C@@H]([C@H](O)C2CCCCC2)NC(=O)C12CCN(Cc1ccc(Oc3ccc(C(=O)O)cc3)cc1)CC2
not listed: [10]
inactive: all other assays above

OC(O)(C(F)C(O)(O)C(F)(F)F)C(F)(F)F
active: [13] 0.308 µM | [14] 4 µM and 13.3 µM | CD38, CD38 (gene 952) 16.6 µM and 18.1 µM
inactive: [1] | [2] | [3] | [4] | CD40, CD40 (gene 958) [5] | [6] | [7] | [8] | [11] | [12] | [13] | [15] | CD40, CD40 (gene 958) [16] | CD69, CD69 (gene 969)

FC(F)C(F)(F)COCC1CO1 (stereo unspecified)
not listed: [17]
inactive: all other assays above

NCC(F)(F)C(F)(F)C(F)(F)C(F)(F)F
not listed: [9] | [17]
inactive: all other assays above

O=C(O)c1cccc(C(=O)O)c1
active: [2] 0.323 µM
not listed: [10]
inactive: all other assays above
